Calls of active or inactive are those of the source. Rule for the calls: active = hit-call score of the fitted dose curve at least 0.9, where 1 is the maximum; inconclusive = response in the unintended direction; inactive = score below 0.9.

Chain of rat CYP3A2, Cyp3a2 (gene 266682) (P05183 whole entry, looked up): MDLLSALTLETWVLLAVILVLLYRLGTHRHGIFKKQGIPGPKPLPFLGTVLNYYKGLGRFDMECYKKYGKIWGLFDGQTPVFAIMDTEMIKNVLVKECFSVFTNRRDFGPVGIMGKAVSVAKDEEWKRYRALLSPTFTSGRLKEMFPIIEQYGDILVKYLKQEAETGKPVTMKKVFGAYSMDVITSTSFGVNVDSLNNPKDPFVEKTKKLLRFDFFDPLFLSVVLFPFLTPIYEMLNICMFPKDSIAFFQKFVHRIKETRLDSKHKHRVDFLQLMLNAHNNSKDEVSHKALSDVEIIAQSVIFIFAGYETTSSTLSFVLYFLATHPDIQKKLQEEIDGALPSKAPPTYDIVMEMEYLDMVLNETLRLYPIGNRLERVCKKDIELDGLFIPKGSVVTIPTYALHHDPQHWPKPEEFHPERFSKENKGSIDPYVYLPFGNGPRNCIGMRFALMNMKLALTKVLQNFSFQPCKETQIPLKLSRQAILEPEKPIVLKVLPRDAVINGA

For this assay, the target named is rat CYP3A2, Cyp3a2 (gene 266682) (UniProt P05183). Nature of the assay: NVS_ADME_rCYP3A2: NovaScreen (NVS) CYP450-related Enzyme Activity (ADME) Assay for rat CYP3A2 (AID 2283128). The protocol:
NVS_ADME_rCYP3A2 is a biochemical, single-readout assay that uses extracted gene-proteins in a cell-free assay. Measurements were taken 0.5 hour after chemical dosing in a 96-well plate.NVS_ADME_rCYP3A2 is one of one assay component(s) measured or calculated from the NVS_ADME_rCYP3A2 assay. It is designed to make measurements of enzyme activity, a form of enzyme reporter, as detected with fluorescence intensity signals by Fluorescence technology.Data from the assay component NVS_ADME_rCYP3A2 was analyzed into 1 assay endpoint. This assay endpoint, NVS_ADME_rCYP3A2, was analyzed in the positive analysis fitting direction relative to Acetonitrile as the negative control and baseline of activity. Using a type of enzyme reporter, loss-of-signal activity can be used to understand changes in the enzymatic activity as they relate to the gene Cyp3a2. Furthermore, this assay endpoint can be referred to as a primary readout, because this assay has produced multiple assay endpoints where this one serves a enzymatic activity function. To generalize the intended target to other relatable targets, this assay endpoint is annotated to the cyp intended target family, where the subfamily is xenobiotic metabolism.
Binding assays used specific radioligands (tritiated, iodinated) with non-radioactive competitive displacement ligands in agonist or antagonist protocols (as indicated) and various reference compounds and inhibitors to titrate specific binding to receptors and transporters. Most enzyme assays (CYPs, kinases, phosphatases, proteases, HDACs) used recombinant protein and specific substrates (fluorescence mostly, some colorimetric and radioactive) and inhibitors, followed by a biochemical separation of substrate and product. All assays for the biochemical HTS were initially run in duplicate at a single concentration (10 uM for CYP450 assays and 25 uM for all others). Assay-chemical combinations meeting a pre-defined threshold (e.g., 30% inhibition and other criteria defined below) were then run in singleton concentration-response format with maximum concentration of 20 uM for CYPs and 50 uM for all others. Each assay was run with positive and negative controls, and concurrent controls on every plate. The follow-up (secondary) screen tested active chemical-pairs in concentration series, as well as a few additional assays not tested in the primary screen, some selected negative inactives, and several cases re-run in the concentration series for confirmatory purposes.
In the case of `CCOP(=S)(OCC)Oc1ccc2c(C)c(Cl)c(=O)oc2c1`, the half-maximal activity concentration (AC50) was 0.83 µM (active). The same measure, in the same setting: then `CCOP(=S)(OCC)Oc1ccc([N+](=O)[O-])cc1`, with 2.86 µM (active). On the same count and under the same terms, with `COc1ccc(C(=CC(=O)N2CCOCC2)c2ccc(Cl)cc2)cc1OC` the figure was 6.54 µM (active); with `C[Si](Cn1cncn1)(c1ccc(F)cc1)c1ccc(F)cc1`, 1.07 µM (active). On the same count and under the same terms, with `CC[C@H](C)[C@H]1O[C@]2(C=C[C@@H]1C)C[C@@H]1C[C@@H](C/C=C(\C)[C@@H](O[C@H]3C[C@H](OC)[C@@H](O[C@H]4C[C@H](OC)[C@@H](NC)[C@H](C)O4)[C@H](C)O3)[C@@H](C)/C=C/C=C3\CO[C@@H]4[C@H](O)C(C)=C[C@@H](C(=O)O1)[C@]34O)O2` the figure was 8.11 µM (active); with `COP(=O)(OC)SCn1c(=O)oc2cc(Cl)cnc21`, 6.18 µM (active). For the compound `C#CCC1=C(C)C(OC(=O)C2C(C=C(C)C)C2(C)C)CC1=O` (stereo not given), the half-maximal activity concentration (AC50) was 3.03 µM (active). On the same count and under the same terms, with `C=C(C)[C@H]1Cc2c(ccc3c2O[C@@H]2COc4cc(OC)c(OC)cc4[C@@H]2C3=O)O1` the figure was 2.88 µM (active).

For `CCOC(=O)CC(SP(=O)(OC)OC)C(=O)OCC` (stereo not given), the call was inactive. For `CCOP(=O)(SC(C)CC)N1CCSC1=O` (stereo not given), the AC50 is 8.56 µM (active). Still for that read-out and setting: then `CC(C1CC1)C(O)(Cn1cncn1)c1ccc(Cl)cc1` (stereo not given), with 0.771 µM (active); and `CCCSP(=O)(OCC)Oc1ccc(Br)cc1Cl` (stereo not given), with 7.4 µM (active); and `CSC1=N[C@@](C)(c2ccccc2)C(=O)N1Nc1ccccc1`, with 7.11 µM (active). For the compound `COc1cccc(C(=O)NN(C(=O)c2cc(C)cc(C)c2)C(C)(C)C)c1C`, the half-maximal activity concentration (AC50) is 0.651 µM (active). In the case of `CNc1cnn(-c2cccc(C(F)(F)F)c2)c(=O)c1Cl`, the outcome was inactive. For `CCc1cccc(C)c1N(C(=O)CCl)C(C)COC` (stereo not given), the half-maximal activity concentration (AC50) was 6.68 µM (active). Same read-out and setting: then `FC(F)C(F)(F)OCC(Cn1cncn1)c1ccc(Cl)cc1Cl` (stereo not given), with 5.51 µM (active).

Turning to `CN(C)NC(=O)CCC(=O)O`, the call was inactive. In the case of `CC1(C(=O)Nc2ccc(O)c(Cl)c2Cl)CCCCC1`, the AC50 was 3.42 µM (active). Same read-out and setting: with `CCCOCC(=Nc1ccc(Cl)cc1C(F)(F)F)n1ccnc1` the figure was 1.7 µM (active).

What is called AC50 is the midpoint of the concentration-response curve, whichever way the signal moves.
